Source: PubChem
KAT2A inh = blocks human GCN5L2 histone acetyltransferase. Q92830. GCN5L2 HAT assay, ThioGlo1 CoA-SH fluorescence. Potency, µM (titrated, usually from 58.9 µM), most hits filed as inhibitors. hit rate 0.21% among 390,000
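GCN5L2 (20nM final) in 50mM HEPES, 0.1mM EDTA pH 7.5, 0.01% Tween-20 was preincubated 15 min at room temperature with compound, then given ThioGlo1 (50uM), H3(1-25) peptide (75uM) and acetyl-CoA (70uM); CoA-thiol fluorescence (Ex340/Em540) was read at 0 and 20 min.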
GLS inhibitor = blocks human kidney-isoform glutaminase activity. O94925. GLS enzymatic activity, qHTS titration. Potency, µM (titrated, usually from 45.5 µM), actives largely listed as inhibitors. hit rate 0.21% among 410,000
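Enzyme dispensed in phosphate buffer (45 mM, pH 8.2, 0.02% Tween-20), compounds pinned in, then 1 mM L-glutamine solution and the glutamate oxidase–HRP–Amplex Red mix added; fluorescence read immediately and again after 30 min at room temperature.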
VDR inhibitor = blocks the human vitamin D receptor; AID 504847; Potency, µM, usual class: inhibitors; VDR-SRC2-3 peptide fluorescence polarization, 2 h; hit rate 0.93% among 400,000
Target sequence (P11473 whole entry, looked up): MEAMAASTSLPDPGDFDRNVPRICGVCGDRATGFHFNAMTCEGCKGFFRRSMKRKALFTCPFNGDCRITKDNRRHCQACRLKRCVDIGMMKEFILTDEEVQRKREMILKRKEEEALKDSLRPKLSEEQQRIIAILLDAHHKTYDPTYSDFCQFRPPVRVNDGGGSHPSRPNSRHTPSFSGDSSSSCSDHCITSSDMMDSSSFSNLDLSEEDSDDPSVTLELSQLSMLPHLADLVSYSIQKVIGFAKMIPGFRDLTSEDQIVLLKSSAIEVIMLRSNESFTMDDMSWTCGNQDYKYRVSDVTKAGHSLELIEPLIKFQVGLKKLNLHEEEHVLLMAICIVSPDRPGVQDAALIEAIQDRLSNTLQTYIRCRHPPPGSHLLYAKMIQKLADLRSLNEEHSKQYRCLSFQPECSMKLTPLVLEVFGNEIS
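FP read-out; VDR + SRC2-3 coactivator peptide; 23 nl compound by pintool; 2 h RT incubation; reagents held at 4 deg C, protected from light.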
PLK1 PBD inh = blocks phosphopeptide binding to human PLK1 polo-box domain; hit rate 2.8% among 360,000; AID 720504; Potency, µM, usual class: inhibitors; P53350; Plk1 PBD binding of FITC phosphopeptide, fluorescence polarization; also: series mostly up to about 57 µM; nearly all actives have a fitted effect of over 65% in size
PI4K2A block = inhibitors of human PI4K2A | Q9BTU6 | purified PI4K2A, ADP-Glo luminescence, 1 h; stronger effect = lower value | activity change, negative = inhibition, % at 76.9 µM | hit rate 0.13% among 420,000; in the data active = activity change below about -50%; inconclusive = mostly about -30% to -49%
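ADP-Glo luminescence measured ADP generated by PI4K2A enzyme (4 ug/mL before mixing) with 1.2 mM PI substrate (pre-mix) and 300 microM ATP (pre-mix). Tris pH7.5 buffer with MgCl2, Triton X-100; 1 h reaction at ambient temperature.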
VDR confirm = confirmation of human vitamin D receptor inhibitors; Potency, µM, usual class: inhibitors; VDR-coactivator inhibition assay, qHTS confirmation; shares compounds with VDR inhibitor; hit rate 89% among 840; AID 602199
VDR FP fluor = VDR (human) coactivator binding inhibition, fluorescein polarization; VDR-coactivator binding, fluorescein fluorescence polarization; Potency, µM (titrated, usually from 57.1 µM), most hits filed as inhibitors; hit rate 48% among 840; shares compounds with VDR inhibitor
VDR bla = inhibits human VDR in beta-lactamase reporter cells; Potency, µM (series often up to 46.1 µM), most hits filed as inhibitors; VDR beta-lactamase reporter cells, FRET ratio; cells co-treated with VDR agonist LG190178; hit rate 23% among 840; shares compounds with VDR inhibitor
VDR viability = cell toxicity, VDR inhibitor hit counter-screen | shares compounds with VDR inhibitor | cytotoxicity counter-screen, cell viability, qHTS | Potency, µM (titrated, usually from 48.3 µM), most hits filed as cytotoxic | hit rate 18% among 840; also: nearly all actives have a fitted effect of over 75% in size
Each line names hits and unclear results; the compound was inactive in the other large screens (follow-up assays come after a bar, where shown). Sampled rows, rich in hits. Any-hit rate of the full collection: about 3.1%. Unless noted, calls follow the shape of the dose curve; as a rule, active = well fitted curve in the direction sought with a large enough effect; inconclusive = small, poorly fitted or top-dose-only effect, or another doubt; inactive = no such curve, though single readings can be large; an effect the other way counts as inactive or inconclusive.

O=[N+]([O-])c1cc(S(=O)(=O)C(F)(F)F)ccc1Sc1nc2ccccc2s1	VDR inhibitor 35µM, PLK1 PBD inh 13µM | VDR confirm 9.5 | VDR FP fluor 3.5µM | VDR bla inconclusive | VDR viability inconclusive
N/C(=N\OC(=O)c1ccc(F)cc1)c1nonc1N	PI4K2A block inconclusive
CC[C@H](C)[C@H](NC(=O)[C@H](CCCN=C(N)N)NC(=O)[C@H](CCCN=C(N)N)NC(=O)[C@H](CC(C)C)NC(=O)[C@H](Cc1ccccc1)NC(=O)CNC(=O)CN)C(=O)N[C@@H](CCCN=C(N)N)C(=O)N1CCC[C@H]1C(=O)N[C@@H](CCCCN)C(=O)N[C@@H](CC(C)C)C(=O)N[C@@H](CCCCN)C(=O)O	none (no result: GLS inhibitor, PLK1 PBD inh, PI4K2A block)
S=c1[nH]c2cnccc2n1Cc1ccccc1	PLK1 PBD inh inconclusive
Cc1cccc(NC(=S)NCc2cccs2)c1	none
COc1ccccc1C1=NNC(=Nc2cccc(S(=O)(=O)N(C)C)c2)SC1	VDR inhibitor inconclusive | VDR confirm inconclusive | VDR FP fluor inconclusive | VDR bla inactive | VDR viability inconclusive
Cc1ccc(C2=NOC(=O)/C2=C\c2ccccc2)cc1	VDR inhibitor 32µM, PLK1 PBD inh 3.4µM (no result: KAT2A inh) | VDR confirm 7.5 | VDR FP fluor inconclusive | VDR bla inactive | VDR viability inactive
C=CS(=O)(=O)c1c2cc(OC)ccc2nc2ccc(OC)cc12	VDR inhibitor 50µM, PLK1 PBD inh 2.7µM (no result: KAT2A inh) | VDR confirm 24 | VDR FP fluor 14µM | VDR bla inconclusive | VDR viability inconclusive
COc1ccc(OC)c2c1C(=O)C(Cl)=C(Cl)C2=O	KAT2A inh 13µM, VDR inhibitor 22µM, PLK1 PBD inh 2.1µM | VDR confirm 8.4 | VDR FP fluor inconclusive | VDR bla 1.6µM | VDR viability 5.2µM
Nc1ncnc2c1ncn2Cc1c(F)cccc1Cl	none (no result: KAT2A inh, GLS inhibitor, VDR inhibitor, PLK1 PBD inh)
CCOc1ccccc1NC(=O)CSc1nnc(-c2cnccn2)n1CC	none
Cc1ccc(NN2C(=O)C=C(c3ccc(Cl)cc3)C2=O)cc1	VDR inhibitor 50µM, PLK1 PBD inh 4.7µM | VDR confirm inconclusive | VDR FP fluor inconclusive | VDR bla inconclusive | VDR viability inconclusive
COc1cc(/C=C/C(=O)Nc2nnc(CC(C)(C)C)s2)cc(OC)c1OC	VDR inhibitor 79µM, PLK1 PBD inh 8.4µM | VDR confirm 21 | VDR FP fluor 14µM | VDR bla inactive | VDR viability inactive
CCCN1C(=O)SC(CC(=O)Nc2ccccc2)C1=O (centres undefined)	none
COc1ccc(C2=CC(=O)N(Nc3ccccc3)C2=O)cc1	VDR inhibitor inconclusive | VDR confirm 3.2 | VDR FP fluor 3.5µM | VDR bla inactive | VDR viability inactive
Cc1ccc(C(C2=C(O)CC(C)(C)CC2=O)C2C(=O)CC(C)(C)CC2=O)s1 (centres undefined)	VDR inhibitor 50µM, PLK1 PBD inh 4.7µM, PI4K2A block inconclusive | VDR confirm 11 | VDR FP fluor 7.9µM | VDR bla inactive | VDR viability inconclusive
COc1ccccc1/C=C1\CCCC2=C1Nc1nnnn1C2c1ccccc1OC (centres undefined)	VDR inhibitor inconclusive, PLK1 PBD inh inconclusive | VDR confirm inconclusive | VDR FP fluor inconclusive | VDR bla inconclusive | VDR viability inactive
O=C(NCc1ccc(F)cc1)C1CCN(S(=O)(=O)c2ccc3c(c2)CCCN3C(=O)C2CCC2)CC1	none (no result: PLK1 PBD inh)
COc1ccc(Br)cc1CNC(=O)c1cc2n(n1)CCCN(Cc1ccc(C)cc1)C2=O	none (no result: PLK1 PBD inh)
COC(=O)c1ccccc1NC(=O)NCc1ccccc1	none
O=C(O)c1ccc(C=C(c2nc3ccccc3s2)c2nc3ccccc3s2)cc1	VDR inhibitor inconclusive, PLK1 PBD inh 30µM | VDR confirm 13 | VDR FP fluor 16µM | VDR bla 23µM | VDR viability inactive
